Sampled rows, rich in hits. Any-hit rate of the full collection: about 2.8%.
WRN helicase inh: WRN helicase (human) inhibition | Q14191 | WRN helicase unwinding, fluorescent forked duplex, kinetic | Potency, µM (series often up to 114 µM), for the others: top-dose activity change, negative = inhibition, most hits filed as inhibitors | 0.46% of 360,000 active | AID 651768; further: potency means the concentration at half of the fitted maximal effect; on the % scale 0 is the no-effect control and ±100 the full control effect; nearly all actives have a fitted effect of over 55% in size
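WRN at 20 nM final was preincubated with compound for 15 min at room temperature; reaction started with 100 nM forked duplex oligonucleotide carrying fluorophore and quencher plus 2 mM ATP (final). Unwinding followed kinetically by red fluorescence (ex 525/em 598 nm).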
POLH inh: blocks human DNA polymerase eta activity. Q9Y253. recombinant Pol eta, fluorescent DNA replication assay. Potency, µM (series often up to 114 µM), for the others: at the highest dose activity change, negative = inhibition, hits mostly inhibitors. 1.2% of 390,000 active. AID 588591; further: potency means the concentration at half of the fitted maximal effect; on the % scale 0 is the no-effect control and ±100 the full control effect
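Pol eta at 10 nM preincubated with compounds 15 min at room temperature; reaction started with fluorescent substrate (50 nM final) and read kinetically at 0 and 10 min.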
POLK inh: inhibitors of human DNA polymerase kappa; 0.53% of 400,000 active; AID 588579; Potency, µM (titrated, usually from 107 µM), for inactives: at the top dose activity, negative = inhibition, most hits filed as inhibitors; purified Pol kappa, fluorescent DNA synthesis assay, 10 min; Q9UBT6; further: potency means the concentration at half of the fitted maximal effect; on the % scale 0 is the no-effect control and ±100 the full control effect
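Kinetic fluorescence readout at 0 and 10 min followed reaction start with substrate at 50 nM final. Beforehand, enzyme (10 nM Pol kappa) stood 15 min with compound at room temperature; buffer-only wells were negative controls.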
POLB inh: DNA polymerase beta (human) inhibition; P06746; Pol beta primer extension/strand displacement, fluorescence kinetic; Potency, µM (highest dose often 114 µM), for inactives: top-dose activity change, negative = inhibition, hits mostly inhibitors; 1.3% of 340,000 active; further: potency means the concentration at half of the fitted maximal effect; on the % scale 0 is the no-effect control and ±100 the full control effect
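Human Pol beta at 10 nM; strand-displacement substrate 50 nM final. Compound exposure 15 min at room temperature before start, reaction 10 min at room temperature.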
Pol iota inh: blocks human DNA polymerase iota activity; Potency, µM (highest dose often 115 µM), for the others: top-dose activity, negative = inhibition, most hits filed as inhibitors; Pol iota fluorescent replication assay, 10 min; Q9UNA4; 1% of 390,000 active; AID 588590; further: potency means the concentration at half of the fitted maximal effect
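Pol iota at 10 nM preincubated 15 min with compounds at room temperature; reaction started with fluorescent substrate, 50 nM final. Fluorescence read kinetically at 0 and 10 min; buffer-only wells as negative control.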
PI5P4K alpha inh: inhibitors of human PI5P4K alpha; P48426; PI5P4Kalpha enzyme, ADP-Glo luminescence, 60 min; hits give low values; max response, %; 1.2% of 330,000 active; AID 652105; active means max response of -50% or lower; inconclusive means between -30% and -50%; inactive means -30% or higher; further: value at the top dose of about 77 µM; on the % scale 0 is the no-effect control and ±100 the full control effect
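ADP-Glo luminescence end-point read after a 60 min room-temperature kinase reaction of PI5P4Kalpha plus substrate, initiated with ATP at 5 microM final. Buffer: 0.038 M HEPES pH 7.4, EGTA, 0.1% CHAPS, 5% DMSO.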
The depositor's hits bear a star; [ ] = remark or other dose. Unless noted, the call rests on the fitted dose curve; in most records, active means well fitted curve in the direction sought with a large enough effect; inconclusive means small, poorly fitted or top-dose-only effect, or another doubt; inactive means no such curve, though single readings can be large; an effect the other way counts as inactive or inconclusive.

Screening COc1ccc(C(=O)N/N=C/c2sc(=O)n(Cc3cccc(C(=O)O)c3)c2Cl)cc1 returned WRN helicase inh -22.4%, POLH inh inconclusive, POLK inh -8.1%, POLB inh -6.5%, Pol iota inh 18.1% and PI5P4K alpha inh -7.0.
Screening COc1ccc(CC(=O)N/N=C\c2cc(Br)c(O)c(Br)c2)cc1 returned WRN helicase inh 2.2%, POLH inh inconclusive, POLK inh 14.3%, POLB inh inconclusive, Pol iota inh -24.0% and PI5P4K alpha inh -67.8*.
Screening N#CCn1cnc2sc(-c3ccccc3)cc2c1=O returned WRN helicase inh -10.9%[11.6 µM], POLH inh inconclusive, POLK inh -19.9%, POLB inh inconclusive, Pol iota inh 39.0% and PI5P4K alpha inh -52.5*.
`CCc1nnc(NS(=O)(=O)c2ccc(NC(=S)NC(=O)/C=C/c3ccc(C(C)C)cc3)cc2)s1` gave WRN helicase inh 89.1µM*, POLH inh 44.7µM*, POLK inh -13.9%, POLB inh 44.7µM* and Pol iota inh 25.1µM*.
CCOC(=O)c1c(C)c(-c2ccccc2)n(CC(=O)Nc2ccc(OCC)cc2)c1C was read as POLH inh -14.6%, POLK inh -1.2%, POLB inh 12.6% and Pol iota inh 34.3%.
For Cc1ccc2nc(SCC(=O)Nc3ccc4c(c3)OCCO4)nc(=O)n2c1 the results were WRN helicase inh -24.5%, POLH inh -1.0%, POLK inh -10.6%, Pol iota inh 63.4% and PI5P4K alpha inh 0.6.
Screening COc1cccc(N2CCN(C(=O)Cn3c(-c4cccs4)cc4ccccc43)CC2)c1 returned POLH inh -19.2%, POLK inh -8.3%, POLB inh 2.0% and Pol iota inh -1.5%.
Screening CCOC(=O)Cc1csc(SC(C)C(=O)Nc2ccc(NC(C)=O)cc2)n1 (stereo not given) returned WRN helicase inh 4.1%, POLH inh -18.5%, POLK inh -0.2%, POLB inh 89.1µM*, Pol iota inh 2.1% and PI5P4K alpha inh -1.0.
For COC(=O)/C=C1\SC(=NC(=O)c2ccc(OC)cc2)NC1=O the results were WRN helicase inh -22.6%, POLH inh -16.3%, POLK inh -1.9%, POLB inh 11.8%, Pol iota inh 0.7% and PI5P4K alpha inh -0.7.
For O=C(O)CC1Sc2ccccc2NC1=O (stereo not given) the results were WRN helicase inh -1.0%, POLH inh -10.4%, POLK inh -2.7%, POLB inh 66.3%, Pol iota inh 2.2% and PI5P4K alpha inh -7.1.
Screening Cc1cc(C)cc(NC(=O)Cc2ccc(S(=O)(=O)N3CCCC3)s2)c1 returned WRN helicase inh -32.1%, POLH inh 1.4%, POLK inh -23.5%, Pol iota inh -16.2% and PI5P4K alpha inh 0.4.
Screening COC(=O)[C@@H]1[C@H]2SC(C)(C)[C@H](C(=O)OC)N2C(=O)N1Cc1cc2ccccc2n1S(=O)(=O)c1ccccc1 returned POLK inh -6.5% and Pol iota inh 3.4%.
Screening O=C(CN1CCN(c2ccc(F)cc2)CC1)NC(=O)NCc1ccco1 returned WRN helicase inh -10.0%, POLH inh -18.7%, POLK inh -10.0%, POLB inh inconclusive, Pol iota inh inconclusive and PI5P4K alpha inh -22.2.
Screening NC1=NC(=O)/C(=C/c2cc(Br)c(O)c(Br)c2)S1 returned WRN helicase inh -15.6%[11.6 µM], POLH inh -13.9%, POLK inh -41.3%, POLB inh 29.5%, Pol iota inh inconclusive and PI5P4K alpha inh -89.1*.
Cc1ccc(Cl)cc1NC(=O)c1cc2ccccc2cc1O was read as WRN helicase inh -8.1%, POLH inh 2.4%, POLK inh -8.5%, POLB inh 25.1µM*, Pol iota inh -2.7% and PI5P4K alpha inh 1.6.
CC(C)C(=O)Nc1ccccc1C(=O)OCc1cc(=O)n2nc(C3CC3)sc2n1 was read as POLH inh -16.9%, POLK inh 0.2%[60.1 µM], POLB inh 9.9% and Pol iota inh 31.1%.
COc1c(O)cc2oc(-c3ccc(O)cc3)cc(=O)c2c1O was read as WRN helicase inh -11.1%, POLH inh -7.7%, POLK inh inconclusive, POLB inh inconclusive, Pol iota inh -6.5% and PI5P4K alpha inh -28.8.
COc1ccc(Cl)cc1NC(=O)CCN1CCN(C)CC1 was read as WRN helicase inh -6.9%, POLH inh -8.0%, POLK inh -8.9%, POLB inh 1.4%, Pol iota inh -15.8% and PI5P4K alpha inh 1.3.
`Cc1ccc(C(=O)C2=C(O)C(=O)N(Cc3ccco3)C2c2cccc(Br)c2)o1` (stereo not given) gave WRN helicase inh -8.3%, POLH inh -5.6%, POLK inh -1.7%, POLB inh 79.4µM*, Pol iota inh 103.2% and PI5P4K alpha inh -14.3.
For Cc1cccc(-c2nc(CSc3nncn4c3cc3sccc34)c(C)o2)c1 the results were POLH inh -4.2%, POLK inh -1.3%, POLB inh 9.1% and Pol iota inh 37.4%.
Screening CC(/C=N/NC(=O)CSc1nc2ccccc2n1C)=C\c1ccco1 returned WRN helicase inh -35.2%, POLH inh 14.1µM*, POLK inh inconclusive, POLB inh inconclusive, Pol iota inh 56.2µM* and PI5P4K alpha inh -29.3.
For O=c1c(-c2ccc(Br)cc2)coc2c(CN3CCCCC3)c(O)ccc12 the results were WRN helicase inh -18.2%, POLH inh -12.1%, POLK inh -15.1%, POLB inh 21.7%, Pol iota inh -5.1% and PI5P4K alpha inh -1.7.
`Cc1cc(NC(=O)COc2cccc3cccnc23)no1` gave POLB inh 31.6µM*.
Screening Cc1nnc(SCC(=O)NCc2ccccc2Cl)[nH]c1=O returned WRN helicase inh -4.4%, POLH inh -5.7%, POLK inh 0.0%, POLB inh -14.1%, Pol iota inh 46.2% and PI5P4K alpha inh 0.4.
For CCc1ccc(-c2nn(CC(=O)NC3CCCCC3)c3c2cnc2ccc(OC)cc23)cc1 the results were POLH inh -3.1%, POLK inh 4.8%, POLB inh 3.2% and Pol iota inh 20.6%.
CCCCCCCCCCCCCCC(O)C[N+](C)(CCO)CCO (stereo not given) was read as WRN helicase inh inconclusive, POLH inh -19.4%, POLK inh -8.9%, Pol iota inh 9.9% and PI5P4K alpha inh -71.6*.
For O=C(O)c1ccccc1-n1ncc2c1/C(=C/c1ccc(Cl)cc1)CC2 the results were POLB inh 39.8µM*.
For CC(/C=C1\SC(=S)N(NS(=O)(=O)c2ccccc2)C1=O)=C\c1ccccc1 the results were WRN helicase inh -1.1%[11.6 µM], POLH inh 79.4µM*, POLK inh -4.5%, POLB inh -38.5%, Pol iota inh inconclusive and PI5P4K alpha inh inconclusive.

Compound activity: PubChem, National Center for Advancing Translational Sciences (NCATS)
